# Rows were chosen to be rich in hits. Some 9.2% of all compounds tested hit in one or more screens of this group.
# Rab9 promoter act = qHTS Assay for Rab9 Promoter Activators; Huh7 Rab9 promoter-luciferase reporter, luminescence, 24 h; Potency, µM (titrated, usually from 9.22 µM), hits mostly activators; 2.8% of 320,000 active; AID 485297, 2010; further: nearly all actives have a fitted effect of over 60% in size
#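 Huh7 cells stably carrying Rab9 promoter–luciferase reporter, plated 1500 cells/well, compound added after 2 h and incubated 24 h at 37 °C; luciferase luminescence then read after 10 min with detection reagent.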
# FLuc counter = qHTS profiling assay for firefly luciferase inhibitor/activator using purifed enzyme and Km concentrations of substrates (counterscreen for miR-21 project); purified FLuc, Km substrates, luminescence inhibition; Potency, µM (highest dose often 57.5 µM), actives largely listed as inhibitors; 6.9% of 360,000 active; AID 588342, 2011; further: nearly all actives have a fitted effect of over 55% in size
# Target sequence (P08659 whole entry, looked up): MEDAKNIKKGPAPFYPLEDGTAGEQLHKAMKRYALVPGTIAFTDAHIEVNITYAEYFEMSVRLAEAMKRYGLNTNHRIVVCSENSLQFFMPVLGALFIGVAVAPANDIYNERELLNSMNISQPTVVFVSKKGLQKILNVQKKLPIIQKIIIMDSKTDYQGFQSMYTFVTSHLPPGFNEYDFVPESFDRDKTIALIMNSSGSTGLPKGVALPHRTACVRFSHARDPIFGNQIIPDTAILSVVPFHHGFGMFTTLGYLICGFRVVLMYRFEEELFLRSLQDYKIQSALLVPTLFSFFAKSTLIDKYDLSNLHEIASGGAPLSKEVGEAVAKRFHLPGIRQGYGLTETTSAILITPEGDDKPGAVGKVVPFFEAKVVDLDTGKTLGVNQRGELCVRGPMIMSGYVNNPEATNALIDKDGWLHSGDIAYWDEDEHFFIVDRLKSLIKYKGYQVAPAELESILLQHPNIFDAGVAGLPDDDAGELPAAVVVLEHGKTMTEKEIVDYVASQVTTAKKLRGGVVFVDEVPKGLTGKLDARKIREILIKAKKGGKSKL
#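 Purified P. pyralis luciferase (10nM final) with 10uM D-luciferin and 10uM ATP (Km levels) in 50mM Tris acetate pH 7.5, 10mM Mg acetate, 0.01% Tween-20, 0.05% BSA; qHTS 6-point titration, ~60 µM downward; luminescence read.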
# ELG1 DNA repair = qHTS screen for small molecules that inhibit ELG1-dependent DNA repair in human embryonic kidney (HEK293T) cells expressing luciferase-tagged ELG1. AID 504467, 2011. 2.3% of 330,000 active. Potency, µM (titrated, usually from 46.1 µM), most hits filed as inhibitors. HEK293T ELG1-luciferase reporter, luminescence, 16 h; DNA damage induced by 5-fluorouridine; further: nearly all actives have a fitted effect of over 55% in size
#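 Cells (2,000 per well) received 5-fluorouridine plus test compound or DMSO and were incubated 16 hr at 37 °C, 5% CO2. Luciferase activity was read by luminescence 30 min after ONE-Glo addition; signal suppression marked inhibition of damage-induced ELG1 function.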
# ELG1 genotox = qHTS screen for small molecules that induce genotoxicity in human embryonic kidney (HEK293T) cells expressing luciferase-tagged ELG1 | HEK293T ELG1-luciferase reporter, luminescence, 16 h | Potency, µM (series often up to 46 µM), usual class: activators | 1.3% of 330,000 active; further: nearly all actives have a fitted effect of over 60% in size
#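 ELG1-luciferase HEK293T cells, 2,000/well; compound pinned in; 16 hr, 37 °C, 5% CO2; ONE-Glo, 30 min RT; luminescence on CCD imager.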
# SMN2 splice up = qHTS Assay for Enhancers of SMN2 Splice Variant Expression. HEK293 SMN2-luciferase splicing reporter, luminescence, 30-36 h. 2.8% of 210,000 active. AID 1458, 2008. Potency, µM (doses to about 46.1 µM), most hits filed as activators; further: nearly all actives have a fitted effect of over 55% in size
#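 qHTS luciferase splicing reporter: luminescence rises when SMN2 exon 7 is included in transfected HEK293 cells. Compound exposure lasted 30-36 h at 37C, with 4.5 mM final sodium butyrate as control, followed by a ONE-Glo read.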
# NPC1 prom act = qHTS Assay for NPC1 Promoter Activators; Huh7 NPC1 promoter luciferase reporter, 24 h; Potency, µM (series often up to 9.22 µM), usual class: activators; 2.4% of 320,000 active; further: nearly all actives have a fitted effect of over 60% in size
#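 Quantitative HTS used a cell-based reporter: Huh7 cells stably bearing the NPC1 promoter upstream of luciferase were treated with compounds for 24 h, and promoter activation was read as luminescence.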
# Hits are given with their value; n = inactive; u = inconclusive; x = no result shown; [ ] = another dose, or the depositor's remark. The call rests on the fitted dose curve; in most records, active means well fitted curve in the direction sought with a large enough effect; inconclusive means small, poorly fitted or top-dose-only effect, or another doubt; inactive means no such curve, though single readings can be large; an effect the other way counts as inactive or inconclusive.
SMILES,Rab9 promoter act,FLuc counter,ELG1 DNA repair,ELG1 genotox,SMN2 splice up,NPC1 prom act
CSCc1nc2sc(C(=O)Nc3nc(C)cs3)c(C)c2c(=O)[nH]1,3.2µM,u,u,n,11µM,u
CC(C)NC(=O)c1ccc2c(c1)S(=O)(=O)c1ccccc1C2=O,n,n,n,n,n,n
Cc1ccc(-c2nc3cc(Cl)ccc3o2)cc1,n,0.34µM,u,u,u,n
c1ccc2c(c1)oc1c(NCCCN3CCOCC3)ncnc12,n,n,n,n,n,n
O=C(CC12CC3CC(C1)CC(CC(=O)NC1=NCCS1)(C3)C2)NC1=NCCS1,n,n,n,n,n,n
O=C(Cc1ccc(Cl)cc1)Nc1ccc(C(=O)N2CCCCC2)cc1,n,27µM,n,n,x,n
Nc1ccccc1N=c1ssnc1Cl,n,u,n,n,n,n
O=C1/C(=C\Nc2ccc(Cl)cc2)CCN1c1ncccn1,0.891µM,4.78µM,u,u,20µM,2µM
COc1ccc(-c2cn3nc(N4CCC(C(=O)Nc5ccc(C)cc5)CC4)sc3n2)cc1,x,n,x,x,x,x
O=[N+]([O-])c1cccc(NN=Nc2ccccc2)c1,u,11µM,u,u,x,u
O=C(CNC(=O)c1cccc(F)c1)NC1CC1,x,x,n,n,x,x
CCCn1c(C)cc(/C=C(\C#N)C(=O)OCC(=O)NC(=O)NC(C)(C)C)c1C,n,17µM,n,n,n,n
CC1C=CCC2C(=O)N(c3cccc(C(=O)N4CCN(c5ccc(F)cc5)CC4)c3)C(=O)C12 (stereo not given),3.2µM,12µM,u,u,u,2.8µM
COC(=O)c1ccc(C(=O)OC)c(NC(=S)N2CCC(C)CC2)c1,n,n,n,n,n,n
COc1ccccc1CNC(=O)COc1ccc(C)cc1,n,n,n,n,x,3.16µM
O=C1c2ccccc2-c2nnc(-c3ccc(O)cc3)cc21,0.5µM,0.54µM,u,u,6.3µM,0.63µM
CCn1c(C)nc2cc(C(=O)OC(C(F)(F)C(F)F)C(F)(F)C(F)F)ccc21,u,3.79µM,u,16.4µM,n,u
Cc1cc(C(=O)Nc2cc(Br)ccc2O)on1,n[1.84 µM],n,n,n,x,n
CCN(CC)S(=O)(=O)N1CCC(C(=O)NCc2ccc(C)cc2)CC1,n,n,n,n,n,n
CCCOc1ccc(-c2cn3ccccc3n2)cc1,0.316µM,0.379µM,u,u,2.24µM,u
CCN(CC)S(=O)(=O)c1ccc(C(=O)Nc2ccc3c(c2)OCCO3)cc1,n,u,u,n,n,n
CN=c1scc(-c2ccccc2F)n1/N=C(\C)c1cccnc1,1.78µM,7.57µM,u,u,11.2µM,1.41µM
CCOC(=O)Nc1sc2c(c1C#N)CCC(C)C2 (stereo not given),3.2µM,11µM,u,u,n,2.8µM
Cc1ccccc1CN1C(=O)c2ccccc2S(=O)c2ccc(C(=O)NCc3ccc4c(c3)OCO4)cc21 (stereo not given),x,n,x,x,n,x
O=C(CN1C(=O)C(=O)N(C2CCCC2)C1=O)Nc1ccc(Cl)cc1C(F)(F)F,n,x,n,n,x,n
SMILES,Rab9 promoter act,FLuc counter,ELG1 DNA repair,ELG1 genotox,SMN2 splice up,NPC1 prom act
Cc1ccc(C(=O)Nc2ccc3c(c2)OCO3)cc1,0.56µM,1.3µM,u,0.46µM,7.9µM,0.63µM
CC(=O)c1cccc(NC(=O)CCCCCn2nnc3ccccc3c2=O)c1,n,n,n,n,x,n
CCOC(=O)CCS(=O)(=O)c1nc(-c2ccccc2)cc(C(F)(F)F)n1,n,n,u,n,u,n
COc1ccccc1CNC(=O)C1CCN(S(=O)(=O)c2ccc(N3CCCC3=O)cc2)CC1,n,n,n,n,x,n
CCn1cc(C(=O)O)c(=O)c2cnc(N3CCN(C(=S)Nc4ccc(F)cc4)CC3)nc21,n,n,n,n,x,n
O=C1CCCC/C1=C\Nc1ccc(S(=O)(=O)Nc2cnc3ccccc3n2)cc1,n,n,n,n,x,n
Cc1noc(C)c1COC(=O)CCCc1nc2ccccc2s1,n,n,n,n,n,n
O=C(c1scc2c1CCCC2)N1CCCCC1,n,n,n,n,n,n
CCN1CCN(S(=O)(=O)c2cc3c(cc2Cl)NC(=O)CO3)CC1,n,n,n,n,x,n
O=C(Nc1cccc2ccccc12)c1ccc(OC(=S)N2CCOCC2)cc1,n,10.7µM,n,n,n,n
COc1ccc(OC)c2c(N3CC(C)OC(C)C3)cc(C(F)(F)F)nc12 (stereo not given),3.2µM,7.6µM,u,u,x,2.8µM
CC[n+]1c(/C=C/C=C/N(C(C)=O)c2ccccc2)sc2ccccc21,n,n,n,n,n,n
CC1CC(=O)Nc2ccccc2N1C(=O)CSc1nnnn1C (stereo not given),x,x,n,n,x,x
COc1ccc(-c2nnc3sc(COc4ccc(C)cc4)nn23)cc1,n,u,n,n,n,n
COC(=O)c1sc(NC(=S)NC(=O)c2ccccc2)nc1C,2.51µM,4.78µM,u,u,n,u
O=C(NCCc1ccccc1Cl)c1ccc2c(c1)nc1n2CCOC1,x,4.78µM,x,x,x,x
O=C(Nc1ccc(F)cc1)/C(Cl)=C/c1ccccc1,2.51µM,1.2µM,u,u,14.1µM,3.98µM
CCOC(=O)c1c(C)[nH]c(C(=O)CSc2nc3ccccc3o2)c1C,n,n,n,n,0.316µM,n
O=C(NNC(=O)c1c(F)cccc1F)c1ccccc1-n1cccc1,n,n,n,n,n,n
CC(C)(C)C1=CC(=Nc2ccccc2N)C=C(C(C)(C)C)C1=O,n,n,n,n,n,n
Cc1nc(NC(=O)CSc2nnc(C3CC3)n2C)sc1C,n,n,u,n,x,n
COc1ccc2nc(SCC(=O)/C(C#N)=C(\C)N)[nH]c2c1,0.63µM,8.5µM,u,u,x,1.1µM
CC(=O)Oc1ccc(/C=C/c2nc3ccccc3c(=O)o2)cc1,u,0.43µM,n,n,x,u
CCN(CC)c1ccc(C=C2C(=O)OC(C)(C(C)(C)C)OC2=O)cc1 (stereo not given),n,n,u,n,n,n
Cc1cc(C)n(-c2nc(NCCC(C)C)c3c4c(sc3n2)COC(C)(C)C4)n1,n,n,18.4µM,n,n,n
SMILES,Rab9 promoter act,FLuc counter,ELG1 DNA repair,ELG1 genotox,SMN2 splice up,NPC1 prom act
O=c1c2ccccc2nc(/C=C/c2cccc(Br)c2)n1CCCO,n,n,14.6µM,n,x,n
Cn1/c(=N/N=C/c2ccc([N+](=O)[O-])cc2)sc2ccccc21,n,2.1µM,u,u,n,n
O=C(OC1CCN(c2ncc(C(F)(F)F)cc2Cl)CC1)c1ccc(Cl)cc1,n,n,n,n,n,n
O=C(COc1ccccc1)Nc1cccc(-c2nnc(-c3ccccc3)o2)c1,n,12µM,n,n,u,u
CC(Oc1ccc2ccc(=O)oc2c1)C(=O)NC(Cc1c[nH]c2ccc(O)cc12)C(=O)O (stereo not given),n,n,u,n,x,n
COc1cc(/C=N/N2C(=O)CSC2=S)ccc1O,n,u,n,n,n,n
CC(=O)CSc1nnc2c3ccccc3nc(C(C)(C)C)n12,n,n,n,u,u,n
Fc1ccc(CSc2ccc(-c3ccc4c(c3)OCO4)nn2)cc1,n,u,u,n,n,n

# Compound activity as filed in PubChem.
